Rows were chosen to be rich in hits. Some 3.9% of all compounds tested hit in one or more screens of this group.
FH mod: Identification of activators of human fumarate hydratase by quantitative high-throughput screening | Fumarate hydratase, mitochondrial (Homo sapiens), P07954 | FH coupled MDH/diaphorase resazurin fluorescence, 15 min | Potency, µM (highest dose often 79.9 µM), inactives show at the top dose activity change, negative = inhibition, actives largely listed as inhibitors | actives 0.22% (n = 54,000); also: potency is read from the fitted curve at half-maximal effect; % is scaled to controls: 0 for no effect and ±100 for the full control effect; the screen sought activators but most active calls are inhibition curves; nearly all actives have a fitted effect of over 45% in size
GPR32 ag: qHTS for Agonists of Human Resolvin D1 Receptor DRV1; Probable G-protein coupled receptor 32 (Homo sapiens), O75388; AID 1346428, 2018; actives 2.5% (n = 48,000); activation, % at 76.9 µM; CHO-K1 GPR32 beta-arrestin PathHunter luminescence, 90 min; zero percent set by DMSO-only wells;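 active = activation of at least 60% and not above a set upper limit, about 1 call in 100 departs from these limits; inconclusive = activation of 40% to 60%, or above that upper limit; inactive = activation under 40%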; also: 0% is about no effect
Target sequence (O75388 whole entry, looked up): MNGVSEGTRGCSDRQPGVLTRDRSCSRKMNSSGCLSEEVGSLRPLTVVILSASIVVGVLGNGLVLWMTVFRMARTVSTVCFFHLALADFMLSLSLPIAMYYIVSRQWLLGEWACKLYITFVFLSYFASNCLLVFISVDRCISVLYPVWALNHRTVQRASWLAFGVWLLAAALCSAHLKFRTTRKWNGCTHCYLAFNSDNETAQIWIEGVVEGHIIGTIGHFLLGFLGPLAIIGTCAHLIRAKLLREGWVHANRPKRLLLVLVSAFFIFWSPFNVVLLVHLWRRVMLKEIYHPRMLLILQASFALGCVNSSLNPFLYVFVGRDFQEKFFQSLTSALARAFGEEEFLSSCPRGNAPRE
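Step 1: seed CHO-K1 GPR32 beta-arrestin cells, 2,500/well, overnight at 37 °C. Step 2: add compounds, 90 min at 37 °C. Step 3: detection reagent, 1 h ambient, then luminescence.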
SKOV3 invasion: Primary qHTS assay for Inhibitors of ovarian cancer metastasis using an organotypic tumor microenvironment (TME) model. SKOV3ip1-GFP adhesion/invasion on 3D omental model, fluorescence. Potency, µM (series often up to 45.8 µM), inactives show at the top dose activity change, negative = inhibition, usual class: inhibitors. actives 0.1% (n = 46,000);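 also: potency is read from the fitted curve at half-maximal effect; plate controls were DMSO wells for no effect and tomatine positive control wells for full effect; nearly all actives have a fitted effect of over 65% in size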
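Primary human omental fibroblast/mesothelial 3D culture pre-formed 48 h. SKOV3ip1-GFP cells added with compounds (0.36-46 umol/L), incubated 2 h RT/16 h 37 C, fixed; GFP cells quantified at 488/509 nm.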
NTMT1 inhibitor: Primary qHTS for Inhibitors of N-terminal methyltransferase 1 (NTMT1): MTaseGlo Assay | N-terminal Xaa-Pro-Lys N-methyltransferase 1 (Homo sapiens), Q9BV86 | NTMT1 MTase-Glo SAH luminescence, purified enzyme | Potency, µM (highest dose often 114 µM), without a hit: at the top dose activity change, negative = inhibition, most hits filed as inhibitors | actives 2.5% (n = 59,000);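 also: potency is read from the fitted curve at half-maximal effect; plate controls were DMSO vehicle for no effect and no enzyme for full effect; nearly all actives have a fitted effect of over 65% in size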
Target sequence (Q9BV86 whole entry, looked up): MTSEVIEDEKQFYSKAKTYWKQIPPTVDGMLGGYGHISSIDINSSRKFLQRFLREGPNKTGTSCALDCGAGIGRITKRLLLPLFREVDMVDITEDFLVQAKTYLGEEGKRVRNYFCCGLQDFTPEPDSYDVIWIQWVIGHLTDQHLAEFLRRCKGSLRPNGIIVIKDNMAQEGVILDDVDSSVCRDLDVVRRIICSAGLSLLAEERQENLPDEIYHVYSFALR
* marks the source's active call; other numbers are inactive results; i = inactive; ? = inconclusive; / = no result given; ! = not confirmed by another sample; [ ] = another dose, or the depositor's remark. Unless noted, calls follow the shape of the dose curve; as a rule, active = well fitted curve in the direction sought with a large enough effect; inconclusive = small, poorly fitted or top-dose-only effect, or another doubt; inactive = no such curve, though single readings can be large; an effect the other way counts as inactive or inconclusive.

SMILES	FH mod	GPR32 ag	SKOV3 invasion	NTMT1 inhibitor
CC(C)C[C@H](C(=O)O)c1cc(-c2ccc(C(F)(F)F)cc2)cc(-c2ccc(C(F)(F)F)cc2)c1	?	/	/	-17.3%[57.5 µM]
CC(=O)O[C@@H]1C[C@]2(C)[C@@]3(CCC4[C@@]5(C)CC[C@H](O[C@@H]6O[C@H](C(=O)O)[C@@H](O)[C@H](O[C@@H]7O[C@H](CO)[C@H](O)[C@H](O)[C@H]7O[C@@H]7O[C@@H](C)[C@H](O)[C@@H](O)[C@H]7O[C@@H]7OC[C@](O)(CO)[C@H]7O)[C@H]6O[C@@H]6O[C@H](CO)[C@H](O)[C@H](O)[C@H]6O)C(C)(C)C5CC[C@]42C)O[C@@H](O)[C@]12C3CC(C)(C)[C@@H](OC(=O)/C=C/c1ccc(O)c(O)c1)[C@@H]2OC(=O)/C=C/c1ccccc1 (some centres not stated)	-2.6%[13.5 µM]	/	/	11.5%[6.45 µM]
CC(=O)O[C@@H]1C[C@@]2(C)C(CC[C@]3(C)C2CC=C2C4CC(C)(C)CC[C@]4(C(=O)O)CC[C@]23C)C(C)(C)[C@H]1O (some centres not stated)	-10.7%[53.3 µM]	/	/	8.0%[29.8 µM]
Cc1ccccc1CN1C(=O)C(O)(CC(=O)c2cccc(Br)c2)c2ccccc21 (configuration not stated)	31.6µM*	-15.4	i	-0.2%
COc1ccc(C(=O)NCCn2cc(SCC(=O)Nc3ccc4c(c3)OCCO4)c3ccccc32)cc1OC	?	34.2	3.2%	-18.7%
CC(=O)NC[C@H]1CN(c2ccc(N3CCN(C(=O)CO)CC3)c(F)c2)C(=O)O1	-7.1%	/	/	?
COc1ccc(OCC(O)Cn2c(=N)n(CCN3CCCCC3)c3ccccc32)cc1 (configuration not stated)	0.7%	4.5	?	-6.9%
O=S(=O)(NCc1ccccc1F)c1ccc(O)c2ncccc12	/	/	/	1.6%
O=C(OCC#CCSc1nnc(-c2ccc3ccccc3c2)o1)c1cc2ccccc2s1	/	/	/	2.4%
OCCCn1c(-c2ccc(F)cc2)csc1=Nc1ccc(F)cc1	-17.5%	-7.7	i	-0.7%
Cc1cnc(-c2ccccc2C2COC2)nc1NCc1ccc(-n2ccnn2)cc1	/	/	/	10.0%[57.5 µM]
CCC(=O)N1CCc2cc(S(=O)(=O)NCc3ccc(C)cc3)ccc21	-4.1%	18.4	2.0%	3.2%
COc1cc2ncnc(Nc3cccc(Cl)c3)c2cc1OC	-2.2%	0.8	4.0%	25.1µM*
Oc1c(Cl)cc(Cl)cc1Sc1cc(Cl)cc(Cl)c1O	-23.8%[53.3 µM]	80.5*	/	?
CCCCOc1cccc(C(=O)Nc2ccc3oc(-c4cccnc4)nc3c2)c1	-11.4%	12.0	4.6%	-3.4%
O=C(Cn1c(=O)nc(-c2ccccc2)c2cc(Cl)ccc21)NCCCc1ccccc1	-8.9%	94.2*	-15.9%	?
O=C1C(c2c(O)[nH]c3ccccc23)=Nc2ccccc21	0.1%[53.3 µM]	/	-11.6%	-13.4%
CN(C1CCCCC1)S(=O)(=O)c1ccc(C(=O)Nc2sc3c(c2C(N)=O)CC(C)(C)NC3(C)C)cc1	-5.6%	117.6*	i	-0.8%
COc1cc(O)c2c(c1)/C=C/C[C@H](O)[C@H](O)C(=O)/C=C\C[C@H](C)OC2=O	-5.7%	/	/	25.1µM*
CCOc1cccc(C(=O)Nc2ccc3oc(-c4cccnc4)nc3c2)c1	-5.0%	106.6*	15.4%	?
Cc1cccc(C(=O)Nc2c(C(=O)NCc3ccc(Cl)cc3)sc3nc(C)cc(C)c23)c1	-3.0%	-21.2	-1.4%	11.0%
COc1cccc(C2c3c(ncn(-c4ccccc4Cl)c3=N)Oc3ccc4ccccc4c32)c1 (configuration not stated)	/	/	/	-15.5%[57.5 µM]
Cc1oc(-c2cccc(Cl)c2)nc1CN1CCCC(C(=O)NCc2ccc(F)cc2)C1 (configuration not stated)	-12.8%	70.5*	17.2%	?
C=C1C(=O)O[C@@H]2[C@H]1CCC(C)=C(CCC(=O)O)[C@@]2(C)O	5.4%	/	/	5.0%[57.5 µM]
Cc1ccc(NC(=O)CSc2nc3ccc(NC(=O)c4ccco4)cc3s2)cc1	3.2%	98.5*	-18.3%	-19.9%
SMILES	FH mod	GPR32 ag	SKOV3 invasion	NTMT1 inhibitor
Cc1c(-c2ccccc2)no[n+]1[O-]	/	/	/	9.1%
Cc1ccc(C(=O)C(=O)O)cc1C	-12.5%[53.3 µM]	3.9	/	?
Cc1ccc(Nc2nc(-c3ccncc3)nc3ccccc23)cc1F	/	/	/	-4.5%
COc1cccc(NC(=O)CN(CCc2ccccc2)S(=O)(=O)c2ccc(Cl)cc2)c1	-2.8%	-5.9	-7.5%	2.51µM*
CCCNS(=O)(=O)c1ccc2nc(NC(=O)c3ccc(F)cc3)sc2c1	4.6%	-19.1	21.8%	8.91µM*
Cc1nc(NC(=O)N2CCC[C@@H]2C(N)=O)sc1-c1ccnc(C(C)(C)C(F)(F)F)c1	-6.1%[53.3 µM]	/	-11.1%	30.4µM*
CC(C)c1ccc(NC(=O)Cn2c(=O)oc3cc(S(=O)(=O)N4CCCC4)ccc32)cc1	-22.1%	96.7*	33.6%	0.3%
O=C(NCc1cccc(Cl)c1)C1CCN(c2nn3cc(-c4ccc(F)cc4)nc3s2)CC1	-0.1%	62.3*	0.1%	3.6%
CC1(C)CCCC2(C)C1CC=C1C(=O)OC(O)C12O (configuration not stated)	16.8%	/	/	-29.2%[57.5 µM]
CCC=CC[C@H]1C(=O)CC[C@@H]1CC(=O)OC	-20.3%[53.3 µM]	/	0.6%	?
C=C1c2cccc(O)c2C(O)=C2C(=O)[C@]3(O)C(O)=C(C(N)=O)C(=O)[C@@H](N(C)C)[C@@H]3[C@@H](O)[C@H]12	-23.8%[53.3 µM]	-0.9	/	25.1µM*
CCC(=O)N1CCc2cc(S(=O)(=O)N(C)c3cccc(C)c3)ccc21	-10.4%	63.2*	-8.0%	3.6%
O=C(CCC1CCN(Cc2ccccc2)CC1)c1ccc2c(c1)NCCCC2	?	81.2*	/	?
COc1ccc(-c2noc(CSc3nc4ccccc4[nH]3)n2)cc1OC	-18.1%	67.0*	i	-4.0%
COc1cc(C)c(/C=C/C(C)=C/C=C/C(C)=C/C(=O)O)c(C)c1C	/	/	/	79.4µM*
COc1cc(OC)cc(C(=O)Nc2ccc3nc4n(c(=O)c3c2)CCCCC4)c1	-14.6%	-8.7	-4.4%	44.7µM*
COc1nc(N)nc2c1ncn2C1OC(CO)C(O)C1O (configuration not stated)	/	/	/	23.8%
COc1cc2ccccc2cc1C(=O)Nc1ccc2oc(-c3cccc(Cl)c3Cl)nc2c1	-9.0%	0.4	-2.4%	79.4µM*
O=S(=O)(Nc1nc2n(n1)C(c1ccc(F)cc1)C=C(c1ccc(Cl)cc1)N2)c1ccccc1 (configuration not stated)	-7.3%	94.8*	6.1%	16.1%
COc1ccc(NS(=O)(=O)c2ccc(C)cc2)c(C(=O)Nc2nc(-c3ccccc3)cs2)c1	/	/	/	10.5%
Cc1c(Cl)cccc1-c1ccc(C(=O)Nc2ccc(F)cc2)o1	-19.7%	60.8*	-21.0%	-9.6%
O=[S+]([O-])(Nc1ccc(C2CCNCC2)cc1)c1ccc(NCc2ccc(Br)cc2O)cc1	/	/	/	50.1µM*

From PubChem BioAssay
